From the supplement of paper PMC6555819

Legend:
Assay in all cases: PBM binding z-score (relative to random genomic background probes); higher = stronger binding; sequences stand for … in GC…GCGATTGACAGCGTAGAATGAAGG
[1] = test system: PPARg:RXRa DBDmut IVT, anti-RXR (DBD mutation: RXRa K156A/R161A, NR concentration 270 nM, RXRa partner concentration 90 nM)
In short: (§1)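 Probes were double-stranded and carried 34-nt variable regions with direct-repeat seeds, single-nucleotide variants, half-site ablations and random human genomic background sequences, printed on custom Agilent 4×180K protein-binding microarrays. Arrays were incubated 1 h with ligand-free nuclear receptor dimers in PBS pH 7.4, 2% milk, 0.02% Triton X-100, 1 mM DTT, 0.2 mg/mL BSA and 0.4 mg/ml salmon testes DNA. Antibodies against each partner (one per run) detected binding, and scanned fluorescence was regression-normalized. Binding z-scores use the random background probes as reference.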

[2] = test system: PPARg:RXRa IVT, anti-PPARg (NR concentration 270 nM, RXRa partner concentration 90 nM)
In short: as §1

[3] = test system: PPARg DBDmut:RXRa IVT, anti-PPARg (DBD mutation: PPARg1 K132A/R137A, NR concentration 270 nM, RXRa partner concentration 90 nM)
In short: as §1

[4] = test system: PPARg DBDmut IVT, anti-PPARg (DBD mutation: PPARg1 K132A/R137A, NR concentration 270 nM)
In short: as §1

[5] = test system: PPARg homodimer (NR concentration 180 nM)
In short: as §1

[6] = test system: PXR:RXRa (NR concentration 270 nM, RXRa partner concentration 90 nM)
In short: as §1

[7] = test system: PXR homodimer (NR concentration 270 nM)
In short: as §1

[8] = test system: RARa:RXR (NR concentration 270 nM, RXRa partner concentration 90 nM)
In short: as §1

[9] = test system: RARa homodimer (NR concentration 270 nM)
In short: as §1

[10] = test system: RARb:RXRa (NR concentration 270 nM, RXRa partner concentration 90 nM)
In short: as §1

[11] = test system: RARb homodimer (NR concentration 270 nM)
In short: as §1

[12] = test system: RARg:RXRa (NR concentration 270 nM, RXRa partner concentration 90 nM)
In short: as §1

[13] = test system: RARg homodimer (NR concentration 270 nM)
In short: as §1

[14] = test system: RXRa DBDmut IVT, anti-RXR (DBD mutation: RXRa K156A/R161A, NR concentration 90 nM)
In short: as §1

[15] = test system: RXRa homodimer (NR concentration 180 nM)
In short: as §1

[16] = test system: THRa:RXRa (NR concentration 90 nM, RXRa partner concentration 90 nM)
In short: as §1

[17] = test system: THRa homodimer (NR concentration 90 nM)
In short: as §1

[18] = test system: VDR homodimer (NR concentration 270 nM)
In short: as §1

| Sequence | PBM binding z-score [1] | PBM binding z-score [2] | PBM binding z-score [3] | PBM binding z-score [4] | PBM binding z-score [5] | PBM binding z-score [6] | PBM binding z-score [7] | PBM binding z-score [8] | PBM binding z-score [9] | PBM binding z-score [10] | PBM binding z-score [11] | PBM binding z-score [12] | PBM binding z-score [13] | PBM binding z-score [14] | PBM binding z-score [15] | PBM binding z-score [16] | PBM binding z-score [17] | PBM binding z-score [18] |
| --- | --- | --- | --- | --- | --- | --- | --- | --- | --- | --- | --- | --- | --- | --- | --- | --- | --- | --- |
| CGAACTAGGTCAAGGACAGTGATTCTCCGCACGC | 8.31 | 8.3 | 2.89 | 2.07 | 1.69 | 1.37 | -0.0135 | 2.28 | 0.11 | 4.21 | 3.36 | 3.83 | 4.62 | 1.49 | 2.77 | 3.42 | 2.19 | 0.466 |
| TAGCCTACGTCATGCGGGCCAGTATAGTGTCGGC | -0.258 | -0.361 | -0.565 | -0.82 | -1.11 | -0.921 | -1.11 | -0.886 | -1.36 | -0.527 | -0.71 | -0.452 | -0.536 | -0.98 | -0.341 | -1.7 | -0.856 | -1.16 |
| GGAACGAGGGTAAAGTTGATAGCATCTGTCGACG | 2.48 | 2.91 | 0.376 | -0.666 | 0.544 | 0.0856 | -0.214 | 0.287 | -0.126 | 0.952 | 0.332 | 0.683 | 0.562 | 0.929 | 0.974 | 0.383 | -0.45 | 0.411 |
| CTCGAAAGTTCGGTTGAGGTGAGTATACGGATAA | -0.462 | 0.288 | -0.142 | 0.0612 | 0.083 | 1.14 | 0.236 | 1.8 | -0.11 | 1.55 | 1.12 | 0.738 | 0.973 | 1.24 | 0.161 | 4.57 | 1.37 | 0.742 |
| ACAGACAGGTGCGTGAAGGTAACTCAGCTGGACG | -0.935 | -0.58 | 0.0563 | -0.077 | -0.238 | -0.583 | -0.495 | -0.585 | -0.862 | -0.307 | -0.567 | -0.319 | -0.0259 | -0.249 | -0.0792 | -0.227 | -0.945 | -0.569 |
| CCTAGCAGGCCAGAGTCACTCAAGCATTTCGCTT | 0.697 | -0.158 | -1.34 | -1.29 | 0.134 | -0.712 | -0.709 | -0.507 | -0.47 | -0.0457 | -0.596 | -0.447 | -0.706 | -0.204 | -0.442 | -0.569 | -0.769 | -0.726 |
| TCTCGGAGGACACGAAGGGTCAGAGCTCGACATC | 1.38 | 0.541 | -0.0647 | -1.25 | 0.446 | 1.66 | -0.67 | 2.31 | -0.314 | 3.14 | 3.84 | 3.26 | 3.44 | 0.595 | 2.4 | 2.92 | 0.541 | 0.624 |
| ATCTCTAGGTAACCAAGTTCAGTGGATGCCGAAC | 3.66 | 2.83 | 0.893 | 0.352 | 0.334 | 1.94 | 1.5 | 0.454 | 0.529 | 1.18 | 1.38 | 0.761 | 0.959 | 0.576 | 0.536 | 1.46 | 0.709 | 2.45 |
| CCCACTGGGCCAAAGGTCATTGATTCCAATGCTC | 4.77 | 6.2 | 0.334 | -0.118 | 3.86 | 5.36 | 1.81 | 6.34 | 1.99 | 4.39 | 4.72 | 5.82 | 4.39 | 0.468 | 6.2 | 3.27 | 0.821 | 2.28 |
| TTACCATGGTGAAGGTCGTTGATCCCTCTGTAGA | -0.0288 | 0.772 | -0.132 | -0.462 | 0.317 | 1.1 | 0.0781 | 0.942 | -0.727 | 0.811 | 0.835 | 0.184 | -0.00813 | -0.163 | 1.07 | 0.611 | -0.36 | 0.502 |
| GCGACTGGGGCATCCGCAGGTTACCATAACTTAA | 3.8 | 3.27 | -1.11 | -0.898 | -0.268 | 0.263 | -0.637 | 0.49 | -1 | 0.89 | 0.945 | 1.31 | 0.446 | 0.00577 | 0.41 | 1.21 | -0.198 | -0.454 |
| TCTAGTTGGTCACAGAGGTCACACACGACGGGTA | 2.85 | 4.35 | 1.86 | 0.876 | 6.9 | 5.58 | 2.89 | 6.16 | 4.36 | 4.28 | 4.61 | 5.8 | 5.57 | 1.63 | 6.43 | 3.97 | 2.54 | 4.18 |
| TCGAGTAGGTTACCAATTGGGCATTCAGCTTTCT | 3.77 | 2.73 | -0.446 | -0.0338 | -0.44 | 0.0575 | -0.745 | 0.253 | -0.895 | 0.606 | -0.00589 | 0.186 | -0.124 | 0.484 | 0.205 | -0.0916 | -0.446 | -0.653 |
| CGAACTAGGTCAAGGACCGTGAATCTCCGCACGC | 7.68 | 8.18 | 4.94 | 0.945 | 0.756 | 0.773 | -0.365 | 1.63 | -0.219 | 3.8 | 2.79 | 3.42 | 4.01 | 1.15 | 2.32 | 2.46 | 0.938 | -0.163 |
